In PubChem BioAssay (Tox21):
A number with no mark means an inactive call. Inconclusive results are not listed. Entries that show only a call come without a potency. Activity calls are given as the source filed them. Unless noted, calls come from the whole dose curve; as a rule, active = well fitted curve in the direction sought with a large enough effect in the repeat runs; inconclusive = weak or mixed curves; inactive = no such curve, though single readings can be large; an effect the other way counts as inactive or inconclusive.

Assays:
[1] = qHTS assay for small molecule agonists of the p53 signaling pathway (AID 651631; calls by dose curve; note: nearly all actives have a fitted effect of over 15% in size)
How it was run: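 We treat p53RE-bla HCT-116 cells with compounds for 16 h at 37 °C, add LiveBLAzer B/G FRET substrate for 2 h at room temperature, and measure fluorescence intensity.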

[2] = qHTS assay for small molecules that induce genotoxicity in human embryonic kidney cells expressing luciferase-tagged ATAD5 (AID 651632); note: nearly all actives have a fitted effect of over 15% in size; note: potency is the fitted concentration of half-maximal effect
How it was run: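 HEK293T cells carrying a luciferase reporter tagged to ATAD5 were exposed to compound or DMSO vehicle for 16 hr at 37C, 5% CO2. Amplite was added, and after 30 min at room temperature luciferase activity was read as a marker of ATAD5 induction.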

[3] = qHTS assay for small molecule agonists of the p53 signaling pathway - cell viability (AID 651633; calls by dose curve;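 note: p53RE-bla HCT reporter cells with a stable beta-lactamase p53 reporter; series mostly up to about 83 µM; nearly all actives have a fitted effect of over 30% in size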)
How it was run: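 Viability counter-read: CellTiter-Glo luminescence (30 min, room temperature) in the same p53RE-bla plates. These plates had been exposed to compounds for 16 h at 37 C.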

[4] = qHTS assay for small molecules that induce genotoxicity in human embryonic kidney cells expressing luciferase-tagged ATAD5 - cell viability (AID 651634; calls by dose curve; note: nearly all actives have a fitted effect of over 25% in size; note: potency is the fitted concentration of half-maximal effect)
How it was run: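 HEK293T cells expressing luciferase-tagged ATAD5 were exposed to compound or DMSO for 15.5 hr at 37C, 5% CO2. Viability was then read as live-cell protease activity by CellTiter-Fluor fluorescence after 30 min at 37C.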

[5] = qHTS assay for small molecule disruptors of the mitochondrial membrane potential - cell viability (AID 720634; calls by dose curve;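 note: human HepG2 liver cancer cells; series mostly up to about 83 µM; nearly all actives have a fitted effect of over 20% in size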)
How it was run: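 HepG2 cells seeded overnight at 37 C, then exposed to compound or DMSO for 1 hr at 37 C, 5% CO2. m-MPI dye added, then CellTiter-Glo for 30 min at room temperature; viability read as ATP luminescence.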

[6] = qHTS assay to test for compound auto fluorescence at 590 nm (red) in HepG2 cells (AID 720674)
How it was run: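 Red autofluorescence (Ex/Em 540/590 nm, Rose Bengal sodium equivalents) was measured in HepG2 cells, 2,000 per well in MEM plus 10% FBS, plated overnight at 37 C. Readings were taken 1 hr after adding 23 nL compound or DMSO, at 37 C and 5% CO2.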

[7] = qHTS assay to test for compound auto fluorescence at 535 nm (green) in HepG2 cells (AID 720675)
[8] = qHTS assay to test for compound auto fluorescence at 460 nm (blue) in HEK293 cells (AID 720678)
How it was run: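 Blue read-out at excitation 405 nm and emission 460 nm follows overnight compound exposure of HEK293 cells at 37C in 5% CO2. Activity is given as auto fluorescence equivalency to triamterene.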

[9] = qHTS assay to test for compound auto fluorescence at 590 nm (red) in HEK293 cells (AID 720679)
How it was run: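 Red channel, Ex/Em 540/590nm; signal expressed as equivalency to Rose Bengal sodium. HEK293, 2,000 cells/well, 10% dialyzed FBS; 23 nL compound pinned after 4-5 hr attachment; overnight 37C/5% CO2 before reading.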

[10] = qHTS assay to test for compound auto fluorescence at 535 nm (green) in HEK293 cells (AID 720680)
[11] = qHTS assay to test for compound auto fluorescence at 460 nm (blue) in HEK293 cell free culture (AID 720681)
How it was run: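 Blue fluorescence (Ex 405/Em 460 nm, triamterene-equivalent) was read immediately after pin transfer of compound or DMSO into medium (DMEM, 10% FBS) without cells.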

[12] = qHTS assay to test for compound auto fluorescence at 535 nm (green) in HEK293 cell free culture (AID 720682)
How it was run: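 Green-channel intensity (Ex/Em 485/535 nm) was recorded from compound-treated wells containing only DMEM with 10% FBS. Fluorescein provided the equivalency standard.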

[13] = qHTS assay to test for compound auto fluorescence at 590 nm (red) in HEK293 cell free culture (AID 720683)
How it was run: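 Red-channel autofluorescence of compounds in culture medium (DMEM, 10% FBS), no cells, measured at 540/590 nm. Rose Bengal sodium is the reference fluorophore for equivalence.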

[14] = qHTS assay to test for compound auto fluorescence at 590 nm (red) in HepG2 cell free culture (AID 720684)
How it was run: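 Plate contents were MEM with 10% FBS plus test compound or DMSO, no cells. Fluorescence was recorded with 540 nm excitation and 590 nm emission.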

[15] = qHTS assay to test for compound auto fluorescence at 460 nm (blue) in HepG2 cell free culture (AID 720685)
How it was run: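 Compound (23 nL) or DMSO pinned into cell-free MEM with 10% FBS; blue fluorescence read at 405/460 nm excitation/emission, expressed as auto-fluorescence equivalency to triamterene.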

[16] = qHTS assay to test for compound auto fluorescence at 535 nm (green) in HepG2 cell free culture (AID 720686)
[17] = qHTS assay for small molecule disruptors of the mitochondrial membrane potential (AID 720635); note: potency is the fitted concentration of half-maximal effect
How it was run: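 Mitochondrial membrane potential tracked with Mito-MPS dye, red aggregates (ex 540/em 590 nm) against green monomers (ex 490/em 535 nm). Compound treatment 1 hr at 37C, dye 30 min in HepG2.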

[18] = qHTS assay to test for compound auto fluorescence at 460 nm (blue) in HepG2 cells (AID 720687)
How it was run: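 Blue-channel autofluorescence (Ex/Em 405/460 nm, triamterene-equivalent) was measured after 1 hr compound exposure at 37 C, 5% CO2. Cells were HepG2, plated overnight at 37 C in MEM plus 10% FBS.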

[19] = molecular target: Glucocorticoid receptor (Homo sapiens) (UniProt P04150); test: qHTS assay to identify small molecule agonists of the glucocorticoid receptor (GR) signaling pathway (AID 720691; active = well fitted activation curve with a large enough effect in the signal ratio in the repeat runs, not every such curve was filed as active; the % refers to the signal ratio)
How it was run: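 GR-bla HeLa cells (beta-lactamase reporter under glucocorticoid response element) were plated 4 h at 37 C/5% CO2, given compounds in DMSO, and incubated 18 h at 37 C. LiveBLAzer B/G FRET substrate was added for 2 h at room temperature, then fluorescence intensity read.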

[20] = molecular target: Glucocorticoid receptor (Homo sapiens) (UniProt P04150); test: qHTS assay to identify small molecule antagonists of the glucocorticoid receptor (GR) signaling pathway (AID 720692; active = well fitted inhibition curve with a large enough effect in the signal ratio in the repeat runs, not every such curve was filed as active; the % refers to the signal ratio; note: potency is the fitted concentration of half-maximal effect)
How it was run: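 GR-bla HeLa cells (beta-lactamase reporter under glucocorticoid response element) were pre-plated 4 h at 37 C, treated with compounds plus 5 nM dexamethasone (final) for 18 h, then read by LiveBLAzer B/G FRET fluorescence after 2 h.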

Glucocorticoid receptor (Homo sapiens), sequence (P04150 whole entry, looked up): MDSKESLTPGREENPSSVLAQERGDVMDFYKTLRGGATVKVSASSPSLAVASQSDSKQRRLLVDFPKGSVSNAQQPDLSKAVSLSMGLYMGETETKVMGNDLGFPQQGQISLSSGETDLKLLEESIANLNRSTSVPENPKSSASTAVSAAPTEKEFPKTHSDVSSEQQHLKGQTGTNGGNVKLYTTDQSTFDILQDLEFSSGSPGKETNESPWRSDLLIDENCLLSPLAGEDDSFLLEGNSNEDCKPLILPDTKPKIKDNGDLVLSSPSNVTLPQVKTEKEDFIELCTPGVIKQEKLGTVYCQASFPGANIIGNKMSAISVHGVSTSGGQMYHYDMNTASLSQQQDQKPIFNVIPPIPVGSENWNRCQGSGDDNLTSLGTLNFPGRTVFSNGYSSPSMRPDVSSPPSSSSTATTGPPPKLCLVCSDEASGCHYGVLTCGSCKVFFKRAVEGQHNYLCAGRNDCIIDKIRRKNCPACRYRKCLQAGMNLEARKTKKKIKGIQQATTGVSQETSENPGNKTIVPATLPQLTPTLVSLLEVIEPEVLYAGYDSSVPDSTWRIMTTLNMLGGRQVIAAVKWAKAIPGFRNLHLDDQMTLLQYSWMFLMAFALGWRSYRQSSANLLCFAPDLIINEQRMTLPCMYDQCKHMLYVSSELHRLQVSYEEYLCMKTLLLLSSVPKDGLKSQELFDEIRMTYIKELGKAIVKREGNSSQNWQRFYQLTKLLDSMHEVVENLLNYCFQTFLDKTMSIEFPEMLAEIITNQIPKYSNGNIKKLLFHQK

SMILES	Potency [1]	Potency [2]	Potency [3]	Potency [4]	Potency [5]	outcome [6]	outcome [7]	Potency [8]	outcome [9]	outcome [10]	Potency [11]	outcome [12]	outcome [13]	outcome [14]	outcome [15]	outcome [16]	Potency [17]	outcome [18]	Potency [19]	Potency [20]
O=P(c1ccccc1)(c1ccccc1)c1ccccc1	inactive	inactive	inactive	inactive	inactive	inactive	inactive	inactive	inactive	inactive	inactive	inactive	inactive	inactive	inactive	inactive				
C/C(=C\C(C)CC(C)CC(C)C)C1CC(=O)OC1=O (configuration not stated)	inactive	inactive	inactive	inactive	inactive	inactive	inactive	inactive	inactive	inactive	inactive	inactive	inactive	inactive	inactive	inactive	inactive	inactive	inactive	24.6 µM (active)
O=C(OC1C[C@H]2CC[C@@H](C1)[N+]21CCCC1)C(O)(c1ccccc1)c1ccccc1 (some centres not stated)	inactive	inactive	inactive	inactive	inactive	inactive	inactive	inactive	inactive	inactive	inactive	inactive	inactive	inactive	inactive	inactive	inactive	inactive		
O=[N+]([O-])c1ccccc1CCO	inactive	inactive	inactive	inactive	inactive	inactive	inactive	inactive	inactive	inactive	inactive	inactive	inactive	inactive	inactive	inactive	inactive	inactive	inactive	
CCOc1ccccc1O	inactive	inactive	inactive	inactive	inactive	inactive	inactive	inactive	inactive	inactive	inactive	inactive	inactive	inactive	inactive	inactive	inactive	inactive		
CC(=O)S[C@H](C(=O)N[C@H]1Cc2ccccc2[C@H]2CCC[C@@H](C(=O)O)N2C1=O)C(C)C	inactive	inactive	inactive	inactive	inactive	inactive	inactive	inactive	inactive	inactive	inactive	inactive	inactive	inactive	inactive	inactive	inactive	inactive	inactive	
CCCCCCCCCCCCSC#N	inactive	inactive	inactive	inactive	inactive	inactive	inactive	inactive	inactive	inactive	inactive	inactive	inactive	inactive	inactive	inactive			inactive	
FC1(F)C(F)(F)C(F)(F)C2(F)C(F)(C1(F)F)C(F)(F)C(F)(F)C1(F)C(F)(F)C(F)(F)C(F)(F)C(F)(F)C12F (configuration not stated)	inactive	inactive	inactive	inactive	inactive	inactive	inactive	inactive	inactive	inactive	inactive	inactive	inactive	inactive	inactive	inactive		inactive	inactive	
O=C(O)CCc1nc2ccccc2[nH]1	inactive	inactive	inactive	inactive		inactive	inactive		inactive	inactive	inactive	inactive	inactive	inactive	inactive	inactive	inactive			
CC(C)CCCCCOC(=O)CS	inactive	inactive	inactive	inactive	inactive	inactive	inactive	inactive	inactive	inactive	inactive	inactive	inactive	inactive		inactive		inactive	inactive	
CCc1ccc2c(c1)C(=O)c1ccccc1C2=O	inactive	12.2 µM (active)	inactive	inactive		inactive	inactive	inactive	inactive	inactive	inactive	inactive	inactive	inactive	inactive	inactive	13.7 µM (active)	inactive		
Cc1nc(C)c(C)nc1C	inactive	inactive	inactive	inactive	inactive		inactive	inactive	inactive	inactive	inactive	inactive	inactive	inactive	inactive	inactive		inactive		inactive
CC(C)=CCCC(C)C=O (configuration not stated)	inactive	inactive	inactive	inactive	inactive	inactive	inactive	inactive	inactive	inactive	inactive	inactive	inactive	inactive	inactive	inactive		inactive		
CC(C)=CCC/C(C)=C/C=N/O	inactive	inactive	inactive	inactive		inactive	inactive	inactive	inactive	inactive	inactive	inactive	inactive	inactive	inactive	inactive	inactive	inactive	inactive	
O=C(O)c1cccc(C(=O)O)c1C(=O)O	inactive	inactive	inactive	inactive	inactive	inactive	inactive	inactive	inactive	inactive	inactive	inactive	inactive	inactive	inactive	inactive		inactive	inactive	
Nc1ncnc2c1ncn2[C@@H]1O[C@H](CO)[C@@H](O)[C@H]1O	inactive	inactive	inactive	inactive	inactive		inactive	inactive	inactive	inactive	inactive	inactive	inactive	inactive	inactive	inactive			inactive	

SMILES	Potency [1]	Potency [2]	Potency [3]	Potency [4]	Potency [5]	outcome [6]	outcome [7]	Potency [8]	outcome [9]	outcome [10]	Potency [11]	outcome [12]	outcome [13]	outcome [14]	outcome [15]	outcome [16]	Potency [17]	outcome [18]	Potency [19]	Potency [20]
O=C(O)c1ccccc1[N+](=O)[O-]	inactive	inactive	inactive	inactive	inactive	inactive	inactive	inactive	inactive	inactive	inactive	inactive	inactive	inactive	inactive	inactive		inactive	inactive	
Oc1ccc(CCNCCCCCCNCCc2ccccc2)cc1O	inactive	inactive	inactive	inactive	inactive		inactive	inactive	inactive	inactive	inactive	inactive	inactive	inactive		inactive		inactive		
CC(C)(O)C(=O)O	inactive	inactive	inactive	inactive	inactive		inactive	inactive	inactive	inactive	inactive	inactive	inactive	inactive		inactive		inactive		
CCCCCCCCCCCCCCCCC(=O)O	inactive	inactive	inactive	inactive	inactive	inactive	inactive	inactive	inactive	inactive	inactive	inactive	inactive	inactive	inactive	inactive		inactive	inactive	inactive
O=c1[nH][nH]c2ccccc12	inactive	inactive	inactive	inactive		inactive	inactive	inactive	inactive	inactive	inactive	inactive	inactive	inactive	inactive	inactive	inactive	inactive		
CCn1nc(Cc2ccccc2)cc1C1CCN(C[C@H]2C[C@H](N(C)[C@@H](C(=O)O)C(C)C)C[C@@H]2c2cccc(F)c2)CC1	inactive	inactive	inactive	inactive	inactive	inactive	inactive	inactive	inactive	inactive	inactive	inactive	inactive	inactive	inactive	inactive		inactive	inactive	inactive
CCCCCCOC(=O)c1ccccc1	inactive	inactive	inactive	inactive		inactive	inactive	inactive	inactive	inactive	inactive	inactive	inactive	inactive	inactive	inactive	inactive	inactive		inactive
Clc1cc(Cl)c2c(c1)N=C1CCCCCN1C2	inactive	inactive	inactive	inactive	inactive	inactive	inactive	inactive	inactive	inactive	inactive	inactive	inactive	inactive	inactive	inactive		inactive	inactive	inactive
O=C1c2ccccc2C(=O)C1c1ccc2ccccc2n1	inactive	0.0762 µM (active)	inactive	inactive		inactive	inactive	inactive	inactive	inactive	inactive	inactive	inactive	inactive	inactive	inactive	0.34 µM (active)	inactive	inactive	inactive
O=C1c2ccccc2C(=O)C1c1ccc2cc(S(=O)(=O)O)cc(S(=O)(=O)O)c2n1	inactive	inactive	inactive	52.5 µM (active)	inactive	inactive	inactive	inactive	inactive	inactive	inactive	inactive	inactive	inactive	inactive	inactive		inactive		
CC(=O)Nc1cccc(N)c1	inactive	inactive	inactive	inactive	inactive	inactive	inactive	inactive	inactive	inactive	inactive	inactive	inactive	inactive		inactive		inactive		
O=C(O)c1cc(C(=O)O)c(C(=O)O)cc1C(=O)O	inactive	inactive	inactive	inactive	inactive	inactive	inactive	inactive	inactive	inactive	inactive	inactive	inactive	inactive	inactive	inactive		inactive	inactive	inactive
O=C(c1ccc(Cl)cc1)c1ccc(Cl)cc1	inactive	inactive	inactive	inactive	inactive		inactive	inactive	inactive	inactive	inactive	inactive	inactive	inactive	inactive	inactive		inactive		
O=C(OCCCCCOC(=O)c1ccccc1)c1ccccc1	inactive	inactive	inactive	inactive	inactive	inactive	inactive	inactive	inactive	inactive	inactive	inactive	inactive	inactive	inactive	inactive		inactive	inactive	
O=C(O)CNc1ccccc1	inactive	inactive	inactive	inactive		inactive	inactive	inactive	inactive	inactive	inactive	inactive	inactive	inactive		inactive	inactive		inactive	
COc1ccc(C(=O)c2ccc(C)cc2)c(O)c1	inactive	inactive	inactive	inactive		inactive	inactive	inactive	inactive	inactive	inactive	inactive	inactive	inactive	inactive	inactive	61.8 µM (active)			
